Most compounds without a hit are left out; they make up all but 17% or so of the library.
ATXN2 expr inh – ATXN2 expression inhibition | HEK-293 ATXN2-luciferase reporter, luminescence, 24 h | Potency, µM (series often up to 57 µM), usual class: inhibitors | 0.72% of 360,000 active | AID 1745845; further: nearly all actives have a fitted effect of over 55% in size
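qHTS (up to 57 uM final) was run with 24 h compound exposure of reporter cells at 37 °C. Each well was multiplexed: SteadyGlo luminescence measured ATXN2-luciferase expression after a fluorogenic Gly-Phe-AFC viability readout (25 uM final).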
TGFb inhibitor – inhibitors of TGF-b signaling; HepG2 CAGA-GFP TGF-b/SMAD3 reporter, GFP fluorescence, 18 h; TGF-beta stimulated, 500 pg/mL final; Potency, µM (series often up to 46.1 µM), most hits filed as inhibitors; 1.2% of 410,000 active; AID 588855; further: nearly all actives have a fitted effect of over 65% in size
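GFP signal (ex488/em500-530) from TGF-beta-stimulated HEPG2 CAGA-GFP cells, 500 pg/mL final, 18 h at 37 degrees C in DMEM plus 1% FBS, normalized to unstimulated and DMSO-stimulated controls.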
HepG2 tox – HepG2 cytotoxicity, counter-screen for TGF-b inhibitors. 0.76% of 410,000 active. HepG2 CAGA-GFP viability, ATP luminescence, 18 h. Potency, µM (doses to about 46.1 µM), hits mostly cytotoxic
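HepG2 CAGA-GFP cells (1000/well, DMEM with 1% FBS) received compound, then TGF-beta at 500 pg/mL final, and were incubated 18 hours at 37 degrees C. Viability was read by CellTiter-Glo luminescence. Media-only wells were set as complete cell-killing and DMSO as no toxicity.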
S2 tox – cell viability loss in ATXN counter-screen. S2 cells (HEK-293 line with an ATXN2-luciferase reporter) viability, CellTiter-Fluor protease fluorescence, 24 h. 0.49% of 400,000 active. Potency, µM (doses to about 56.7 µM), hits mostly cytotoxic; further: nearly all actives have a fitted effect of over 40% in size
DT40 TDP1 no CPT – qHTS for Inhibitors of human tyrosyl-DNA phosphodiesterase 1 (TDP1): qHTS in cells in absence of CPT. DT40 Tdp1-/- hTDP1 cells, no CPT, ATP luminescence, 48 h. Potency, µM (series often up to 46.2 µM), most hits filed as inhibitors. 15% of 420,000 active; further: nearly all actives have a fitted effect of over 55% in size
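No-CPT arm: Tdp1-/-;hTDP1 DT40 cells (400/well) plus compounds, incubated ≥48 hr at 37 °C. Readout CellTiter-Glo luminescence.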
TDP1 cell CPT – growth inhibition of DT40 Tdp1-/-;hTDP1 cells with camptothecin (screen for TDP1 inhibitors); 12% of 420,000 active; chicken DT40 Tdp1-/-;hTDP1 cells + 20 nM CPT, ATP luminescence, 48 h; Potency, µM (series often up to 46.2 µM), usual class: inhibitors; further: nearly all actives have a fitted effect of over 55% in size
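Chicken DT40 Tdp1-/- cells stably complemented with human TDP1 were seeded at 400 cells/well in medium containing 20 nM camptothecin, exposed to pin-transferred compounds, and grown at 37 °C for at least 48 hr. Viability was read as ATP luminescence.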
Hits are given with their value; n = inactive; u = inconclusive; x = no result shown; [ ] = another dose, or the depositor's remark. The call rests on the fitted dose curve; in most records, active means well fitted curve in the direction sought with a large enough effect; inconclusive means small, poorly fitted or top-dose-only effect, or another doubt; inactive means no such curve, though single readings can be large; an effect the other way counts as inactive or inconclusive.

SMILES	ATXN2 expr inh	TGFb inhibitor	HepG2 tox	S2 tox	DT40 TDP1 no CPT	TDP1 cell CPT
COc1ccnc(CS(=O)c2nc3cc(OC(F)F)ccc3[nH]2)c1OC (stereo unspecified)	x	x	x	n	n	u
COc1ccc(NC(=O)Nc2cccc3c2O[C@H](CN(C)C(=O)Nc2ccccc2)[C@@H](C)CN([C@H](C)CO)C3=O)cc1	n	u	n	n	n	n
CN(C)c1ccc(-c2ccnc3c2CC(C)(C(=O)Nc2ccc(Cl)c(C(F)(F)F)c2)O3)cc1 (stereo unspecified)	u	u	n	u	5.2µM	u
Cc1ccc(Cn2c(C)nc3ccc([N+](=O)[O-])cc3c2=O)cc1	x	n	n	n	21µM	18µM
O=C(Oc1ccc(F)cc1C(=O)/C=C/c1cccs1)c1cccc([N+](=O)[O-])c1	n	u	n	n	0.366µM	0.164µM
O=C(NNC(=O)C1CCC1)c1ccc(Br)cc1	n	n	n	n	n	n
COc1cccc(Nc2nc(CN)cs2)n1	n	n	n	n	u	n
COCCN1CC(=O)N(c2cccc(C)c2C)C(c2ccc(Cl)cc2)C1=O (stereo unspecified)	n	n	n	n	n	n
O=C1CC(c2ccco2)CC2=C1C(c1ccncc1)n1nc(C(F)(F)F)nc1N2 (stereo unspecified)	x	n	n	x	x	x
Cc1ccc(Nc2c3c(nc4nncn24)CCC3)cc1C	x	x	n	x	16µM	u
CC1C/C(=C/c2cccn2C)C(=O)/C(=C/c2cccn2C)C1 (stereo unspecified)	n	n	n	n	23µM	23µM
COc1ccc(CN2CCNC(=O)C2CC(=O)N(C)Cc2nc(C)cs2)c(OC)c1 (stereo unspecified)	n	n	n	n	n	n
Cc1noc(C)c1CSCC(=O)Nc1cc(S(=O)(=O)N2CCCCC2)ccc1OC(C)C	n	u	n	n	23.1µM	11.6µM
Cc1c(O)ccc2c(CC(=O)N[C@@H](Cc3ccccc3)C(=O)O)cc(=O)oc12	x	n	n	x	n	n
Cc1ccc2[nH]c(O)c(N=Nc3nc4ccccc4s3)c2c1	u	n	n	12.6µM	7.31µM	10.3µM
CC(OC(=O)CCN=C1NS(=O)(=O)c2ccccc21)C(=O)Nc1ccc(F)cc1Cl (stereo unspecified)	n	n	n	n	n	n
Cc1cnc(SCc2ccc(Cl)cc2Cl)[nH]c1=O	x	n	n	u	21µM	u
CC1CCCCN1S(=O)(=O)c1cccc(S(=O)(=O)N2CCOCC2)c1 (stereo unspecified)	n	n	n	n	n	n
CCn1cc(S(=O)(=O)NCCc2ccc(OC)c(OC)c2)cn1	n	n	n	n	n	n
CN(C)C(=O)c1ccc(-c2ccc3ncnc(N(C)Cc4ccco4)c3c2)cc1	x	x	x	x	u	5.8µM
O=C(NCc1ccncc1)C1Cc2c(-c3ccccc3Oc3ccccc3)ccnc2O1 (stereo unspecified)	n	14µM	n	u	16µM	13µM
Nc1c[n+](N2CCOCC2)no1	n	x	x	n	u	u
COc1ccc(N2CC(C(=O)Nc3ccccc3N3CCCC3)CC2=O)c(OC)c1 (stereo unspecified)	n	u	n	n	4.6µM	2.9µM
COc1cnc(-c2ccccn2)nc1N(C)C	16µM	n	n	u	2.9µM	u
O=[N+]([O-])c1ccc(O)c(/C=N/Nc2nc3ccccc3[nH]2)c1	u	u	n	u	2.1µM	4.1µM
SMILES	ATXN2 expr inh	TGFb inhibitor	HepG2 tox	S2 tox	DT40 TDP1 no CPT	TDP1 cell CPT
COc1cccc(C(=O)O)c1OS(=O)(=O)c1ccc(C)cc1	x	n	n	n	n	n
CO/N=C1\CN(c2nc3c(cc2F)c(=O)c(C(=O)O)cn3C2CC2)CC1CN (stereo unspecified)	n	x	x	n	4.6µM	4.6µM
Cc1nn(C)cc1C1C2=C(CC(C)(C)CC2=O)N(c2ccccc2)C2=C1C(=O)CC(C)(C)C2	n	n	n	n	n	n
CCCC(=O)Nc1nnc(S(=O)(=O)N2CCCCCC2)s1	n	n	n	n	n	n
FC(F)Oc1ccc(-n2cc(-c3ccccc3)[n+]3c2CCCCC3)cc1	n	n	n	n	5.8µM	5.2µM
O=C(CSC1=NCCN1)Nc1ccccc1[N+](=O)[O-]	x	n	n	n	20.6µM	u

Screening results from PubChem BioAssay.
